# A selection: hits, their analogues and other compounds. The true share with any hit is near 21%.
# HCV inh: qHTS Assay for Inhibitors of Hepatitis C Virus (HCV); Potency, µM (doses to about 41.8 µM), for the others: top-dose activity change, negative = inhibition, hits mostly inhibitors; 3.4% of 340,000 active; Huh7.5.1 HCVcc-Cre infection, luciferase reporter, 44 h; AID 651820, 2012; note: potency is the fitted concentration of half-maximal effect; % is set by controls: 0 for no effect and ±100 for the full control effect
#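 Cells (1,000/well) were plated 4 h before compound, then infected with HCVcc-Cre virus (~0.5 moi). After 44 h further culture, infection was read as luciferase luminescence following a 15 min substrate incubation at room temperature.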
# Shiga inhibitor: A qHTS for Small Molecule Inhibitors of Shiga Toxin | Vero cells, Shiga toxin protein synthesis inhibition reporter | inhibition, % at 38.7 µM | 9.2% of 290,000 active; in the data active = inhibition mostly above about 28%, no sharp cut-off; inactive = mostly below about 43%; note: 0% is about no effect
# AMA1 RON2 block: qHTS for Inhibitors of AMA1-RON; Towards Development of Antimalarial Drug Lead: Primary Screen; AlphaScreen AMA1-biotinylated RON2 peptide binding; Potency, µM (doses to about 58.2 µM), for inactives: at the highest dose activity change, negative = inhibition, hits mostly inhibitors; 0.2% of 360,000 active; AID 720542, 2013;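 note: potency is the fitted concentration of half-maximal effect; 0% = vehicle wells and -100% = peptide control; nearly all actives have a fitted effect of over 45% in size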
#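 AMA1 (3D7) with his tag at 25 nM final met compounds first, then biotinylated RON2 peptide at 25 nM; detection used donor plus acceptor beads, 10 µg/mL apiece, read by AlphaScreen after 30 min at room temperature.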
# Pf growth 96h: Primary qHTS for delayed death inhibitors of the malarial parasite plastid, 96 hour incubation; P. falciparum luciferase reporter growth, 96 h; Potency, µM (titrated, usually from 28.7 µM), for inactives: at the top dose activity change, negative = inhibition, most hits filed as inhibitors; 6.9% of 320,000 active; note: potency is the fitted concentration of half-maximal effect; % is set by controls: 0 for no effect and ±100 for the full control effect
#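 Plates of compound plus infected erythrocytes (2% hematocrit, 0.05% parasitemia final) incubate 96 hours, 37 C, 5% CO2. Detection reagent added; reduced luminescence from the parasites' luciferase reporter flags inhibition.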
# CHX counter: Cycloheximide Counterscreen for Small Molecule Inhibitors of Shiga Toxin; max response, %; cell reporter, cycloheximide protein synthesis inhibition counterscreen; 12% of 300,000 active; in the data active = max response mostly above about 13%, no sharp cut-off; inactive = mostly below about 14%; note: read at 38.3 µM for the half of the compounds with a filed dose; 0% is about no effect
# Pf growth 48h: Primary qHTS for delayed death inhibitors of the malarial parasite plastid, 48 hour incubation; P. falciparum luciferase growth in erythrocytes, 48 h; Potency, µM (series often up to 28.7 µM), inactives show at the top dose activity change, negative = inhibition, hits mostly inhibitors; 5.9% of 310,000 active; note: potency is the fitted concentration of half-maximal effect; % is set by controls: 0 for no effect and ±100 for the full control effect
#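 Cell-based growth assay: transgenic P. falciparum expressing firefly luciferase, cultured in red cells within RPMI 1640 containing 0.5% w/v Albumax, 24 mM bicarbonate and gentamycin. A drop in luciferase activity indicates inhibition.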
# Numbers without * were called inactive; ? = inconclusive; · = no result shown; [ ] = dose if it differs, or a comment. Unless noted, calls come from the whole dose curve; as a rule, active = well fitted curve in the direction sought with a large enough effect; inconclusive = small, poorly fitted or top-dose-only effect, or another doubt; inactive = no such curve, though single readings can be large; an effect the other way counts as inactive or inconclusive.
SMILES,HCV inh,Shiga inhibitor,AMA1 RON2 block,Pf growth 96h,CHX counter,Pf growth 48h
C/C(=N\NC(=O)CSc1nc(C)cc(C)n1)c1ccc2c(c1)OCCO2,-12.3%,84.0*,-2.6%,?,37.6*,7.2%
C/C(Cn1nnc2ccccc21)=N/OC(=O)c1c(F)cccc1F,11.4%,-1.1,6.6%,21.2%,12.7,19.8%
Cc1ccc(NC(=O)c2noc3c2CCCCC3)cc1,-1.1%,82.9*,-2.3%,28.4%,67.0*,12.9%
C[C@H]1CN([C@@H](C)CO)C(=O)CCCn2nncc2CO[C@H]1CN(C)S(=O)(=O)c1ccc(Oc2ccccc2)nc1,·,·,6.9%,·,·,·
CCc1nc2c(OCc3ccccc3C)cccn2c1N(C)C(=O)C1CC1,·,·,4.1%,·,·,·
O=C(c1ccc(F)cc1)C1CCN(CCn2c(=O)[nH]c3ccccc3c2=O)CC1,?,-11.8,-20.9%,10.7µM*,-5.9,6.57µM*
Nc1cc(N)cc(-c2nc3ccccc3[nH]2)c1,-22.5%,12.8,-28.6%,?,22.7*,-9.1%
O=C(NN=Cc1ccccc1O)c1cccc([N+](=O)[O-])c1,7.94µM*,·,68.0%,·,·,·
Cc1ccc(NC(=O)/C(=C\c2cccs2)NC(=O)c2ccccc2)cc1,2.9%,-0.7,0.2%,7.38µM*,-1.5,?
Clc1cccc(Cl)c1CNc1ccc(N2CCCC2)cc1,?,85.4,?,19.6%,20.5*,?
O=C1c2ccccc2NC(c2ccc3c(c2)OCCO3)N1c1ccc2c(c1)OCCO2 (stereo unspecified),-8.2%,80.6*,-11.4%,133.4%,44.0*,46.2%
N#Cc1cc2c(nc1SCC(=O)O)CCCCC2,2.3%,57.7,-3.8%,32.1%,19.0,22.7%
COc1ccc(S(=O)(=O)N2CCCOC2CNC(=O)C(=O)NCc2cccnc2)cc1 (stereo unspecified),·,-17.6,11.7%,2.0%,-3.5,-4.9%
Cc1nc(C)c(-c2csc(NCc3ccco3)n2)s1,?,159.5,-4.7%,6.8%,30.1*,25.9%
CC(NC(=O)Cc1ccc(NS(=O)(=O)c2cccc(C(F)(F)F)c2)cc1)c1ccccn1 (stereo unspecified),?,-14.1,-6.8%,?,4.0,?
CCOC(=O)N1CCC(NC(=O)c2cc(-c3ccc(F)cc3)[nH]c2C)CC1,?,-11.6,6.5%,·,-3.3,?
Cc1ccc(C2C(C=Nc3c(C)n(C)n(-c4ccccc4)c3=O)=C(c3ccccc3)Oc3ccccc32)cc1 (stereo unspecified),-15.4%,-10.3,-15.3%,4.15µM*,-1.7,8.28µM*
CC[C@H](C)[C@H](NC(=O)[C@@H](NC(=O)[C@@H](CC(=O)NO)Cc1ccccc1)[C@@H](C)CC)C(=O)O,·,15.0,·,·,-8.9,·
CCOc1ccccc1NC(=S)Nc1ccc(S(N)(=O)=O)cc1,3.9%,-18.5,14.5%,-13.8%,-2.9,28.0%
Cn1cc(Br)c(C(=O)Nc2c(F)c(F)c(F)c(F)c2F)n1,-1.1%,-4.3,-8.7%,-8.9%,-3.6,-3.4%
COc1ccccc1/C=N/n1nnnc1N,-18.6%,19.3,15.1%,114.0%,2.5,36.4%
Cc1ccc([N+](=O)[O-])cc1NC(=S)NC(=O)c1ccco1,?,9.0,2.2%,13.0%,-2.4,21.9%
O=C(c1ccco1)N1CCN(C(=O)c2ccco2)CC1,·,·,0.8%,·,·,·
Cc1ccc2nc(NC(=O)CNS(=O)(=O)c3ccc(Br)s3)sc2c1,11.1%,15.3,16.1%,30.0%,22.4*,67.3%
O=C(COc1ccc(Br)cc1CO)Nc1ccccc1F,25.1µM*,77.4*,4.9%,2.7%,29.3*,83.2%
COc1ccc(/C=N/NC(=S)NCCc2ccccc2)cc1,-16.7%,-5.6,81.6%,?,2.5,?
Cn1c(/C=N/Nc2nc3ccccc3[nH]2)nc2ccccc21,?,154.1*,-20.1%,?,34.4*,-17.1%
COc1ccc2cc3cc(C(=O)N4CCCCCC4)oc3nc2c1,5.8%,72.1*,-2.8%,?,40.6*,0.0%
O=c1c2sc3nc(N4CCOCC4)c4c(c3c2ncn1-c1ccccc1)CCCC4,10µM*,-18.1,-23.2%,31.2%,-2.9,?
